The list is not random: actives were taken first. Their share in the collection is about 19%.
DT40 TDP1 no CPT: qHTS for Inhibitors of human tyrosyl-DNA phosphodiesterase 1 (TDP1): qHTS in cells in absence of CPT; AID 686978, 2013; DT40 Tdp1-/- hTDP1 cells, no CPT, ATP luminescence, 48 h; 420,000 tested, 15% active; Potency, µM (highest dose often 46.2 µM), for the others: at the top dose activity change, negative = growth inhibition, usual class: inhibitors; also: potency is read from the fitted curve at half-maximal effect; % is scaled to controls: 0 for no effect and ±100 for the full control effect; nearly all actives have a fitted effect of over 55% in size
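Seeded 400 DT40-hTDP1 cells/well (vehicle DMSO, no 20 nM CPT); pinned compounds; ≥48 hr at 37 °C; CellTiter-Glo luminescence as viability measure.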
TDP1 block: inhibitors of human tyrosyl-DNA phosphodiesterase TDP1; Q9NUW8; Potency, µM (series often up to 130 µM), for the others: at the top dose activity change, negative = inhibition, usual class: inhibitors; 350,000 tested, 0.28% active; AID 485290; recombinant TDP1, AlphaScreen DNA substrate cleavage; also: potency is read from the fitted curve at half-maximal effect; % is scaled to controls: 0 for no effect and ±100 for the full control effect; nearly all actives have a fitted effect of over 40% in size
Target sequence (Q9NUW8 whole entry, looked up): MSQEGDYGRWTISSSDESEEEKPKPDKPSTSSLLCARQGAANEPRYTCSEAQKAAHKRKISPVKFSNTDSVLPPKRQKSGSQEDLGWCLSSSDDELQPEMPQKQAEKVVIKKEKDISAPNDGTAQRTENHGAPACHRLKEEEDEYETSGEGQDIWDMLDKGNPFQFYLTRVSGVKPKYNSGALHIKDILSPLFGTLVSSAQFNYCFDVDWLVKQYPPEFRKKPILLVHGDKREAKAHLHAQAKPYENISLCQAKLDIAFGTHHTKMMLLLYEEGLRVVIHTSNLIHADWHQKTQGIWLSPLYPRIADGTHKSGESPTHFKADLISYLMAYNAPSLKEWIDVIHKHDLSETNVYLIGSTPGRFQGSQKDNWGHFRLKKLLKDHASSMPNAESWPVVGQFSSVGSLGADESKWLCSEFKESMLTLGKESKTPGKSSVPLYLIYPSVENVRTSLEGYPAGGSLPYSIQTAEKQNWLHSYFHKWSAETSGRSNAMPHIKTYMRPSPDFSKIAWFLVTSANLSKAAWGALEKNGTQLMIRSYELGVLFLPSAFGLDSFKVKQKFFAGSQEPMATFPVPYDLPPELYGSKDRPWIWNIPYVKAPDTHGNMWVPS
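Steps: enzyme plus compound, 15 min RT; add biotin/phosphotyrosine-FITC oligonucleotide (15 nM final), react 5 min; add donor/acceptor beads (10 ug/ml final), 10 min; read AlphaScreen. Tdp1 at 1 nM final.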
IL-1B inflam inh: inhibitors of inflammasome signaling (IL-1 beta secretion). THP-1 LPS/ATP IL-1B secretion, AlphaLISA, 16 h; stronger effect = lower value. activity change, % at 57.5 µM. 360,000 tested, 4.7% active. AID 743279; in the data active = activity change below about -50%; inconclusive = mostly about -30% to -49%; also: % is scaled to controls: 0 for no effect and ±100 for the full control effect
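Secreted IL-1B measured by AlphaLISA bead assay after 16 h compound exposure of THP-1 cells; compounds (final up to 57.5 uM) added 1 h before LPS (250 ng/mL) and ATP (1.25 mM) stimulation; lower signal means less secretion.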
DT40 TDP1 CPT: growth inhibition of DT40 Tdp1-/-;hTDP1 cells with camptothecin (screen for TDP1 inhibitors) | chicken DT40 Tdp1-/-;hTDP1 cells + 20 nM CPT, ATP luminescence, 48 h | Potency, µM (highest dose often 46.2 µM), without a hit: at the top dose activity change, negative = growth inhibition, usual class: inhibitors | 420,000 tested, 12% active | AID 686979; also: potency is read from the fitted curve at half-maximal effect; % is scaled to controls: 0 for no effect and ±100 for the full control effect; nearly all actives have a fitted effect of over 55% in size
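Chicken DT40 Tdp1-/- cells stably complemented with human TDP1 were seeded at 400 cells/well in medium containing 20 nM camptothecin, exposed to pin-transferred compounds, and grown at 37 °C for at least 48 hr. Viability was read as ATP luminescence.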
HepG2 viability: HepG2 cytotoxicity, counter-screen for TGF-b inhibitors | HepG2 CAGA-GFP viability, ATP luminescence, 18 h | Potency, µM (series often up to 46.1 µM), for the others: top-dose activity change, negative = cytotoxicity, most hits filed as cytotoxic | 410,000 tested, 0.76% active; also: potency is read from the fitted curve at half-maximal effect
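CellTiter-Glo luminescence gave cytotoxicity after 18 hours at 37 degrees C. The cells were HepG2 CAGA-GFP in 1% FBS DMEM, stimulated with 500 pg/mL TGF-beta after compound addition. %Activity was normalised to no-cell wells (complete cell-killing) and DMSO (no toxicity), and curves were fitted and classified.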
TGFb inhibitor: blocks TGF-b signaling; HepG2 CAGA-GFP TGF-b/SMAD3 reporter, GFP fluorescence, 18 h; TGF-beta stimulated, 500 pg/mL final; Potency, µM (highest dose often 46.1 µM), without a hit: at the highest dose activity, negative = inhibition, most hits filed as inhibitors; 410,000 tested, 1.2% active; also: potency is read from the fitted curve at half-maximal effect; % is scaled to controls: 0 for no effect and ±100 for the full control effect; nearly all actives have a fitted effect of over 65% in size
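HEPG2 CAGA-GFP reporter cells (1000/well, DMEM with 1% FBS) received compounds, then recombinant TGF-beta at 500 pg/mL final for 18 hours at 37 degrees C. Per-cell GFP summed per well was normalised to unstimulated and stimulated DMSO controls before curve fitting.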
Numbers without * were called inactive; ? = inconclusive; . = no result shown. Unless noted, calls follow the shape of the dose curve; as a rule, active = well fitted curve in the direction sought with a large enough effect; inconclusive = small, poorly fitted or top-dose-only effect, or another doubt; inactive = no such curve, though single readings can be large; an effect the other way counts as inactive or inconclusive.

SMILES	DT40 TDP1 no CPT	TDP1 block	IL-1B inflam inh	DT40 TDP1 CPT	HepG2 viability	TGFb inhibitor
CCn1c(SCC(=O)N2c3ccccc3Sc3ccccc32)nnc1-c1ccco1	-7%	9%	?	-3%	-40%	?
COc1nnc(-c2ccc(N3CCCCC3)c(NC(=O)COc3ccccc3)c2)c2ccccc12	22%	.	10	-3%	2%	4%
CCOCCCNC(=O)C(c1ccc(Cl)cc1)N(Cc1ccc2c(c1)OCO2)C(=O)c1ccc(NC(C)=O)cc1 (stereo not drawn)	?	6%	.	?	-19%	-9%
CC(C)C1C(=O)N(Cc2cn(CCC3OCCCO3)nn2)CCS(=O)(=O)N1Cc1ccc(-c2ccncc2)cc1 (stereo not drawn)	?	.	1	?	-4%	10%
Cc1cc2nc(-c3cccc(NC(=O)COc4ccc(Cl)c(C)c4)c3)oc2cc1C	-16%	-5%	.	-28%	-11%	16%
COC(=O)N1CCC2(CC1)CN(C(=O)Nc1ccc(OC)cc1)C2	-1%	.	.	7%	.	.
COCCNC(=O)c1cnc2sc(N3CCC(C)CC3)nn2c1=O	-5%	0%	.	-5%	-9%	1%
c1cc(-c2cnc3cccnn23)c2cccnc2c1	?	.	-25	9.2µM*	-22%	-9%
Cc1cccc(N2CCN(C(=O)CCn3c(=O)[nH]c4ccsc4c3=O)CC2C)c1 (stereo not drawn)	10µM*	2%	4	?	-6%	21%
O=Cc1ccc(OC(=O)/C=C/c2ccccc2)cc1	8%	.	-4	-25%	-9%	2%
CCN(CC)C(=S)SCC(=O)c1ccc(F)cc1	4.1µM*	0%	9	2.9µM*	-100%	-25%
N#CC[n+]1cc(-c2ccc(Cl)cc2)n2c1CCC2	0%	1%	17	-5%	1%	-6%
C=Cc1ccc(Cn2nc(-c3ccc(C)cc3)ccc2=O)cc1	?	-2%	-79*	?	-24%	?
CC(C)(C)NC(=O)CSc1ncnc2c1nnn2Cc1ccccc1Cl	?	-2%	-60*	?	-13%	?
C[C@H]1CN(Cc2ccccc2)C(=O)[C@@H]1CC(=O)Nc1ccccc1	-24%	.	-12	-28%	12%	1%
CC(C)(C)OC(=O)N1CCC(c2c(C(=O)NCc3ccco3)cnn2-c2ccccc2)CC1	?	7%	.	?	-23%	0%
CCc1cccc(Nc2ncnc3onc(-c4ccc(F)cc4)c23)c1	16µM*	-5%	.	23µM*	-30%	?
Cc1cccc(C)c1-n1nnnc1C(c1ccccc1OC(F)(F)F)N1CCN(C/C=C/c2ccccc2)CC1 (stereo not drawn)	21µM*	.	32	?	-10%	-28%
CCOC(=O)c1cc2ccccc2n1C1CCN(C)CC1	26µM*	.	-11	?	.	.
Cc1ccc2cc(C#N)c(N3CCN(C(=O)c4cccs4)CC3)nc2c1	21µM*	.	5	?	-25%	-3%
Cc1ccc(NC(=O)c2nc(S(C)(=O)=O)ncc2N(Cc2ccc(C(C)(C)C)cc2)Cc2ccco2)cc1C	?	2%	.	?	-7%	-11%
COc1cc(/C=N/Nc2nc(Nc3ccc(C)cc3)nc(-n3nc(C)cc3C)n2)cc(OC)c1OC	2.9µM*	6%	4	4.6µM*	-55%	?
Nc1c(C(=O)Nc2cccc(C(F)(F)F)c2)c2ccccn2c1C(=O)c1ccccc1	?	3%	.	?	0%	13%
Cc1ccc(Cc2c(-c3ccco3)nc3c(C)cc(Br)cn23)cc1	6.5µM*	.	-70*	3.7µM*	-103%	?
CC1CCC(C(C)C)C(OCC(O)CN2CCN(Cc3ccccc3)CC2)C1 (stereo not drawn)	15µM*	2%	?	13µM*	-22%	-3%
Cn1c(SCc2nnc(-c3ccccc3Br)o2)nc2sc3c(c2c1=O)CCC3	18µM*	2%	-29	?	-31%	-1%

Screening data from PubChem.
